# According to PubChem BioAssay (NCATS):
# “And” between values parts separate entries of the source, which are not always exact repeats. Equal entries are not always repeated. The source made the active and inactive calls. How the calls were made is not given here.
# Molecular target: Nuclear receptor subfamily 1 group I member 2 (Rattus norvegicus) (UniProt Q9R1A7)
# Experiment: qHTS assay for small molecule activators of the rat pregnane X receptor (rPXR) signaling pathway (AID 651751); further: 0% is about no effect
# Conditions: rPXR reporter cells, luciferase (One-Glo), 24 h
# Chain of Nuclear receptor subfamily 1 group I member 2 (Rattus norvegicus) (Q9R1A7 whole entry, looked up): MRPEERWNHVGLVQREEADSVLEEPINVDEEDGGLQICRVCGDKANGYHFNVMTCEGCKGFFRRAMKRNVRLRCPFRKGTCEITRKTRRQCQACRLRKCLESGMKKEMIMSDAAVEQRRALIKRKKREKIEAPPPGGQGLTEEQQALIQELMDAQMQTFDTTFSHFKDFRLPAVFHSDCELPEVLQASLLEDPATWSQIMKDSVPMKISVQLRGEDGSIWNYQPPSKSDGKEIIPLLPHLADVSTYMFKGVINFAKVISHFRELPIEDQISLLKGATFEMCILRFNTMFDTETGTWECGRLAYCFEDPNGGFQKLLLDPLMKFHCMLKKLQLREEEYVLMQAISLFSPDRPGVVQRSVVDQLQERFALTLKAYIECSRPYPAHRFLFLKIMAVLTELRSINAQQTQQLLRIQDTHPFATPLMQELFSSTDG
row,Compound,max response
1,CCCc1c(OCCCCc2nn[nH]n2)ccc(C(C)=O)c1O,-2.11% (inactive)
2,[Cl][In]([Cl])[Cl],-5.11% (inactive)
3,CN(C)CCC=C1c2ccccc2CCc2ccccc21,4.03% (inactive) and -3.34% (inactive)
4,NC(=O)c1ncn([C@@H]2O[C@H](CO)[C@@H](O)[C@H]2O)n1,-13.6% (inactive)
